PLK1 PBD block – inhibitors of human PLK1 polo-box domain binding; Plk1 PBD binding of FITC phosphopeptide, fluorescence polarization; Potency, µM, for inactives: max response, negative = inhibition, actives largely listed as inhibitors; 360,000 compounds, 2.8% hits; AID 720504; also: series mostly up to about 57 µM; nearly all actives have a fitted effect of over 65% in size
12-LOX inh – inhibitors of human 12S-lipoxygenase ALOX12. purified 12hLO, xylenol orange hydroperoxide absorbance. Potency, µM (series often up to 108 µM), for inactives: top-dose activity change, negative = inhibition, usual class: inhibitors. 580,000 compounds, 1.1% hits. AID 1671190
Target sequence (P18054 whole entry, looked up): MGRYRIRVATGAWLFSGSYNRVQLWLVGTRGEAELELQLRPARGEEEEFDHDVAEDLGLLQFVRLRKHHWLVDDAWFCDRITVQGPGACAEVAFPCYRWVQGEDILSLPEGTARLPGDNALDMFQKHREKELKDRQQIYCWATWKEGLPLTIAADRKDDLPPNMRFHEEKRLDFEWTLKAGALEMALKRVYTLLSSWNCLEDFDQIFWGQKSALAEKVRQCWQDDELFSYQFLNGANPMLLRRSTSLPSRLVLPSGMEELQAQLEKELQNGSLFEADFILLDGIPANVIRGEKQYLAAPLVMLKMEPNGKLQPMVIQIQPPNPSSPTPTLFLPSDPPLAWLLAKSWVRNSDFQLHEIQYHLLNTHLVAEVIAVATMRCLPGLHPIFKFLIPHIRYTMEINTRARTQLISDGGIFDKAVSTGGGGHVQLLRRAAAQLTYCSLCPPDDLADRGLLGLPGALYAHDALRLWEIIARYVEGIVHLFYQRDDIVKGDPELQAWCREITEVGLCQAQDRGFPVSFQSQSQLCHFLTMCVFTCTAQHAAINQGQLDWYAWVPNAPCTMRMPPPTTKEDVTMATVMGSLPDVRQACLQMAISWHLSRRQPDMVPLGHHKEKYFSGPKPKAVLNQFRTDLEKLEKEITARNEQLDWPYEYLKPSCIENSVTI
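Purified human 12hLO at 150 nM in 25 mM Hepes, 0.01% Triton X-100, pH 7.0, preincubated 15 min at room temperature with compound. Reaction started with 40 uM arachidonic acid, 30 min at room temperature. Hydroperoxide measured by Fe-xylenol orange, 573/405 nm absorbance ratio.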
Sfp inh – inhibitors of Bacillus subtilis Sfp phosphopantetheinyl transferase. Q9F4F7. Biochemical Sfp PPTase activity, qHTS. AID 1490. Potency, µM, inactives show largest response in the series, negative = inhibition, most hits filed as inhibitors. 310,000 compounds, 3.5% hits;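 also: the enzyme is Sfp with the accession as filed and its product quenches rhodamine fluorescence; 0% = enzyme reaction without inhibitor and -100% = no enzyme wells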
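Buffer: 50 mM Hepes-Na pH 7.6, 10 mM MgCl2, 0.01% Nonidet P-40, 0.01% BSA. Enzyme 15 nM, pre-exposed to compound 15 min; substrates then added and fluorescence change tracked over 30 min.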
VDR inhibitor – inhibitors of human vitamin D receptor | P11473 | VDR-SRC2-3 peptide fluorescence polarization, 2 h | Potency, µM, for the others: max response, negative = inhibition, usual class: inhibitors | 400,000 compounds, 0.93% hits | AID 504847
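Reagent solutions, kept cold and dark, are dispensed first; compounds are then pinned in at 23 nl, plates briefly spun, and incubated 2 h at ambient temperature. Inhibition of VDR–SRC2-3 peptide binding is read by fluorescence polarization.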
* marks the source's active call; other numbers are inactive results; ? = inconclusive; nt = not tested or not shown; ! = not confirmed by another sample; [ ] = dose if it differs, or a comment. Compounds with a hit are over-represented: about 4.2% of the library has one in this group of screens. Calls follow the shape of the dose curve; as a rule, active = well fitted curve in the direction sought with a large enough effect; inconclusive = small, poorly fitted or top-dose-only effect, or another doubt; inactive = no such curve, though single readings can be large; an effect the other way counts as inactive or inconclusive. Unless noted, % is scaled to controls: 0 for no effect and ±100 for the full control effect; potency is read from the fitted curve at half-maximal effect.

SMILES	PLK1 PBD block	12-LOX inh	Sfp inh	VDR inhibitor
CNC[C@@H](O)[C@@H](O)[C@H](O)[C@H](O)CO	nt	-0.2%[57.4 µM]	26.1%	0.0%
ONCc1ccccc1	nt	nt	12.6µM*	-2.3%
CCNC(=O)C1CCc2ncc(-c3ccsc3)n2C1 (centres undefined)	nt	25.2%	nt	nt
CCS(=O)(=O)N1CCN(CC(=O)NC2CCCCC2)CC1	21.2µM*	?	11.5%	-3.4%
Clc1ccc(OCCCc2nc(-c3cccnc3)no2)c(Cl)c1	4.3%	-24.7%	31.6µM*	-1.7%
Cc1ccc(NC(=O)/C=C/c2ccco2)nc1	-3.4%	-12.8%	13.4%	-9.1%
CC(=O)c1cccc(NC(=S)NC(=O)c2cccc(Cl)c2)c1	-13.9%	-19.8%	-16.6%	?
O=C(CSc1nnc(-c2ccc(Cl)cc2)n1Cc1ccco1)c1cccs1	-24.9%	?	22.4µM*	-24.7%
N#Cc1nc(COc2ccccc2)oc1N1CCC(Cc2ccccc2)CC1	-2.6%	54.3%	-24.5%	5.8%
CC(C)CC(=O)N[C@H](C)c1c(-c2ccc(Cl)cc2)noc1C(=O)O	nt	-7.3%[176 µM]	nt	nt
Oc1ccc(CNc2ccccc2F)c2cccnc12	3.36µM*	2.24µM*!	1.3%	?
O=C(COc1cccc(C(F)(F)F)c1)N1CCN(c2ccccc2O)CC1	-6.6%	-6.5%	18.4%	18.8%
Cc1ccc(NC(=O)Nc2cccc([N+](=O)[O-])c2)cc1F	-12.1%	-13.3%	79.4µM*	9.5%
Cc1ccccc1NC(=S)C1=C(O)c2sccc2N(C)S1(=O)=O	?	-18.0%	56.2µM*	?
Cc1ccc(C)c(C2=NNC(=NCc3ccccc3)SC2)c1	-24.1%	?	-108.0%	-24.7%
